The text below walks through data of PubChem BioAssay (NCI).

Test systems include DU-145 prostate; K-562 leukemia; MALME-3M melanoma; MDA-MB-231 breast; RXF 393 renal; SF-268 CNS; SF-295 CNS; UACC-257 melanoma; M14 melanoma; HCT-15 colon; HT29 colon; SNB-75 CNS; SNB-19 CNS; U251 CNS; PC-3 prostate; SK-MEL-5 melanoma; UACC-62 melanoma; LOX IMVI melanoma; SK-MEL-28 melanoma.
Assay in all cases: NCI-60 one-dose screen, 48 h (100 = growth as untreated, 0 = no growth, -100 = all killed)
Holding throughout (settings): 10 µM unless noted

The panel holds about 83,000 compounds, 20% with a hit somewhere; the sample as a whole holds those more often.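 Interpretation: 100, growth as untreated; towards 0, rising growth inhibition; 0, no net growth; 0 to -100, cell death. Compounds scoring below 10 were considered active.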 Values without a mark were called inactive. Calls of active or inactive are those of the source.

As for `COc1cnc2c(c1)C(=O)c1c-2n(CCCBr)c(=O)c2cc([N+](=O)[O-])ccc12`, the growth with DU-145 prostate is 7.11% (active); in the experiment with K-562 leukemia it was 11.7%; in the experiment with MALME-3M melanoma it was -2.44% (active); in the experiment with MDA-MB-231 breast it was 24.3%; in the experiment on RXF 393 renal it was -10.8% (active); in the experiment on SF-268 CNS it was 9.06% (active). Further, the growth in the experiment with SF-295 CNS is -11.3% (active); in the experiment with UACC-257 melanoma, -32.3% (active); with M14 melanoma it was 3.34% (active); with HCT-15 colon, 20.7%; in the experiment with HT29 colon it was 0.984% (active); in the experiment on SNB-75 CNS, 13.5%. Further, the growth with SNB-19 CNS is 22.3%; in the experiment with U251 CNS it was -22.4% (active); in the experiment with PC-3 prostate, 4.1% (active); with SK-MEL-5 melanoma, -82.6% (active); in the experiment on UACC-62 melanoma it was -62.3% (active); with LOX IMVI melanoma, -54.2% (active). Besides, the growth in the experiment with SK-MEL-28 melanoma was 16.3%.
Regarding `C[C@@]1(N2C(=O)OC[C@@H]2c2ccccc2)C(=O)N([C@H](CC(=O)N2CCC(N3CCCCC3)CC2)C(=O)NCc2cccc(C(F)(F)F)c2)[C@@H]1/C=C/c1ccccc1`, the growth with DU-145 prostate is 63.5%; in the experiment with K-562 leukemia, -40.6% (active); in the experiment with MALME-3M melanoma it was -69.5% (active); in the experiment on MDA-MB-231 breast, 31%; with RXF 393 renal, 61%; with SF-268 CNS, 63.2%. Moreover, the growth is 100% with SF-295 CNS; -72.1% (active) in the experiment on UACC-257 melanoma; -54.3% (active) in the experiment with M14 melanoma; 19% with HCT-15 colon; -3.04% (active) in the experiment with HT29 colon; 66.3% in the experiment with SNB-75 CNS. Also, the growth with SNB-19 CNS is 74.1%; in the experiment with U251 CNS, 38.4%; in the experiment on PC-3 prostate, 52.8%; in the experiment with SK-MEL-5 melanoma it was -93% (active); in the experiment on UACC-62 melanoma it was 24.6%; in the experiment on LOX IMVI melanoma, -50.1% (active). Besides, the growth with SK-MEL-28 melanoma was -45.2% (active).
Regarding `COc1cc(OC)c(/C=C/S(=O)(=O)Cc2ccc(OC)c(N)n2)c(OC)c1`, the growth was 2.86% (active) with DU-145 prostate; 8.04% (active) in the experiment on K-562 leukemia; 59.2% with MALME-3M melanoma; 15.3% with MDA-MB-231 breast; 43.8% in the experiment with RXF 393 renal; 39% with SF-268 CNS. Also, the growth is 6.52% (active) in the experiment with SF-295 CNS; 47.8% in the experiment on UACC-257 melanoma; 11.2% in the experiment on M14 melanoma; 7.7% (active) with HCT-15 colon; -9.76% (active) in the experiment on HT29 colon; 40.5% with SNB-75 CNS. Further, the growth in the experiment on SNB-19 CNS is 35.8%; with U251 CNS, 8.02% (active); in the experiment on PC-3 prostate, 26.8%; in the experiment with SK-MEL-5 melanoma, -31.2% (active); in the experiment on UACC-62 melanoma it was 42.3%; in the experiment on LOX IMVI melanoma, 9.35% (active). Moreover, the growth in the experiment on SK-MEL-28 melanoma is 53.7%.
With `CC/C=C\C[C@H](O)C/C=C1/C(=O)C=C[C@@H]1C/C=C\CCCC(=O)OC(C)C`, the growth in the experiment with DU-145 prostate was 11.5%; with K-562 leukemia it was -7.12% (active); in the experiment with MALME-3M melanoma, -56.2% (active); in the experiment on MDA-MB-231 breast it was 7.13% (active); in the experiment on RXF 393 renal, -82.7% (active); with SF-268 CNS it was 12.9%. Further, the growth was -24.7% (active) with SF-295 CNS; -51% (active) in the experiment on UACC-257 melanoma; -31.3% (active) in the experiment with M14 melanoma; -33.5% (active) in the experiment with HCT-15 colon; -49.7% (active) with HT29 colon; 46% in the experiment on SNB-75 CNS. In addition, the growth in the experiment on SNB-19 CNS is 9.75% (active); in the experiment with U251 CNS, -89.8% (active); in the experiment with PC-3 prostate, -0.368% (active); in the experiment on SK-MEL-5 melanoma, -94.7% (active); with UACC-62 melanoma it was -41.7% (active); in the experiment on LOX IMVI melanoma, -82.3% (active). Also, in the experiment with SK-MEL-28 melanoma, the growth is -41.3% (active).
In the case of `CC/C=C\C[C@H](O)C/C=C1/C(=O)C=C[C@@H]1C/C=C\CCCC(N)=O`, the growth in the experiment on DU-145 prostate was 18.8%; in the experiment on K-562 leukemia, -1.14% (active); in the experiment on MALME-3M melanoma it was -14.8% (active); with MDA-MB-231 breast it was 20.4%; in the experiment with RXF 393 renal, -81% (active); in the experiment on SF-268 CNS, 27.3%. Besides, the growth was -22.2% (active) in the experiment with SF-295 CNS; -11.7% (active) with UACC-257 melanoma; 1.88% (active) in the experiment with M14 melanoma; -36.8% (active) in the experiment with HCT-15 colon; -1.88% (active) in the experiment with HT29 colon; 69.3% with SNB-75 CNS. Moreover, the growth is 26.9% in the experiment on SNB-19 CNS; 0.507% (active) in the experiment on U251 CNS; 19.6% with PC-3 prostate; -94.8% (active) with SK-MEL-5 melanoma; -45.8% (active) in the experiment with UACC-62 melanoma; -56.2% (active) in the experiment on LOX IMVI melanoma. Also, the growth in the experiment on SK-MEL-28 melanoma was -14.5% (active).
For `CC/C=C\C[C@H](F)C/C=C1/C(=O)C=C[C@@H]1C/C=C\CCCC(=O)OC`, the growth in the experiment on DU-145 prostate is 25.7%; in the experiment on K-562 leukemia, -5.83% (active); in the experiment with MALME-3M melanoma it was -13.6% (active); in the experiment with MDA-MB-231 breast, 3.26% (active); in the experiment on RXF 393 renal it was -45.5% (active); in the experiment with SF-268 CNS it was 26%. In addition, the growth in the experiment on SF-295 CNS is 4.48% (active); in the experiment on UACC-257 melanoma, -0.592% (active); with M14 melanoma, 1.2% (active); in the experiment with HCT-15 colon, -32.8% (active); in the experiment on HT29 colon it was -31% (active); with SNB-75 CNS it was 61.9%. Besides, the growth with SNB-19 CNS is 34%; with U251 CNS, 1.8% (active); with PC-3 prostate, 12.9%; in the experiment on SK-MEL-5 melanoma, -81.8% (active); with UACC-62 melanoma it was -49.4% (active); in the experiment with LOX IMVI melanoma, -49.7% (active). Moreover, in the experiment with SK-MEL-28 melanoma, the growth was 9.64% (active).
With `CC1=C(NCCN2CCCC2)C(=O)c2c(OCc3cccc(Cl)c3)cccc2C1=O`, the growth in the experiment on DU-145 prostate is 89.9%; with K-562 leukemia it was 30.8%; in the experiment on MALME-3M melanoma it was 53%; with MDA-MB-231 breast it was 62.8%; in the experiment with RXF 393 renal it was 73.8%; in the experiment with SF-268 CNS, 72.8%. Besides, the growth is 56.9% in the experiment with SF-295 CNS; -42.4% (active) in the experiment with UACC-257 melanoma; -72.6% (active) with M14 melanoma; 57.1% in the experiment on HCT-15 colon; 26.1% in the experiment on HT29 colon; 75.1% in the experiment with SNB-75 CNS. Besides, the growth in the experiment on SNB-19 CNS was 99.4%; in the experiment with U251 CNS, 61.7%; with PC-3 prostate it was 69.9%; in the experiment with SK-MEL-5 melanoma, 67.1%; in the experiment on UACC-62 melanoma, 93.7%; with LOX IMVI melanoma it was 36.1%. Moreover, the growth with SK-MEL-28 melanoma was -8.01% (active).
Take `COc1cc(C(=O)/C=C/c2c(C)n([O-])c3ccc(C)cc3[n+]2=O)cc(OC)c1OC`: the growth is 49.3% in the experiment on DU-145 prostate; 0.289% (active) with K-562 leukemia; 83.8% in the experiment on MALME-3M melanoma; 85% in the experiment with MDA-MB-231 breast; -32.4% (active) with RXF 393 renal; 59% in the experiment with SF-268 CNS. Moreover, the growth with SF-295 CNS is 110%; in the experiment with UACC-257 melanoma, 47.7%; in the experiment with M14 melanoma, 60.1%; with HCT-15 colon, 25.9%; in the experiment on HT29 colon it was 25.3%; in the experiment with SNB-75 CNS it was 73.2%. Besides, the growth is 108% with SNB-19 CNS; 55.4% in the experiment with U251 CNS; 64.8% in the experiment with PC-3 prostate; 89% with SK-MEL-5 melanoma; 54% in the experiment on UACC-62 melanoma; 33% in the experiment on LOX IMVI melanoma. Further, the growth in the experiment on SK-MEL-28 melanoma is 72.1%.
